Test results as given in article PMC11006913.

The sequences below were run against T1, NKX2-6 (Homo sapiens, UniProt A6NCS4 118-204, R150C) (assay: PBM; 200 nM protein, PBS). Settings: dsDNA, one strand shown.
T1 sequence: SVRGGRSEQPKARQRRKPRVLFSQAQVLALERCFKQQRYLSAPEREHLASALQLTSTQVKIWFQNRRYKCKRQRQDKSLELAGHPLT
In the case of AAACGGCC, the binding signal is reported as 9.82 upbm affinity estimate (log intensity, higher = more binding, comparable within an allelic series).
CGCCAACC was tested, and the binding signal was 9.44 upbm affinity estimate (log intensity, higher = more binding, comparable within an allelic series).
For AGTAAGTA, the binding signal was 11.1 upbm affinity estimate (log intensity, higher = more binding, comparable within an allelic series).
For GTAAGTAC, the binding signal was 11.7 upbm affinity estimate (log intensity, higher = more binding, comparable within an allelic series).
With AAAAAGTG the binding signal was 11.2 upbm affinity estimate (log intensity, higher = more binding, comparable within an allelic series).
For CCCTGCCA, the binding signal was 9.63 upbm affinity estimate (log intensity, higher = more binding, comparable within an allelic series).
For GACCTGGC, the binding signal was 9.43 upbm affinity estimate (log intensity, higher = more binding, comparable within an allelic series).
AGGCAGTC was tested, and the binding signal was 9.73 upbm affinity estimate (log intensity, higher = more binding, comparable within an allelic series).

What follows are sequences tested against HOXB9 (Homo sapiens, UniProt P17482 171-250, R186Q) (assay: PBM; 200 nM protein, PBS). Settings: dsDNA, one strand shown.
Chain of HOXB9 (P17482 171-250 R186Q): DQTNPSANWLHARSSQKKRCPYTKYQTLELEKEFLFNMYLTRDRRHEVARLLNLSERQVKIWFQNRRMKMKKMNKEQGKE
For AATTGCTA, the binding signal was 10.6 upbm affinity estimate (log intensity, higher = more binding, comparable within an allelic series).
In the case of AACCCATT, the binding signal is reported as 10.4 upbm affinity estimate (log intensity, higher = more binding, comparable within an allelic series).
In the case of TACTGTAA, the binding signal is reported as 10.1 upbm affinity estimate (log intensity, higher = more binding, comparable within an allelic series).
In the case of AATCAATA, the binding signal is reported as 10.4 upbm affinity estimate (log intensity, higher = more binding, comparable within an allelic series).
With ATGATTTA the binding signal was 10.4 upbm affinity estimate (log intensity, higher = more binding, comparable within an allelic series).
With AATACAAT the binding signal was 9.98 upbm affinity estimate (log intensity, higher = more binding, comparable within an allelic series).
ATAGATAA was tested, and the binding signal was 10.4 upbm affinity estimate (log intensity, higher = more binding, comparable within an allelic series).
In the case of AAGCAATA, the binding signal is reported as 10.1 upbm affinity estimate (log intensity, higher = more binding, comparable within an allelic series).
With AGGCTAAT the binding signal was 9.92 upbm affinity estimate (log intensity, higher = more binding, comparable within an allelic series).
TAACTTAA was tested, and the binding signal was 10.1 upbm affinity estimate (log intensity, higher = more binding, comparable within an allelic series).
In the case of AATACCAT, the binding signal is reported as 9.96 upbm affinity estimate (log intensity, higher = more binding, comparable within an allelic series).
For ATTTAATC, the binding signal was 10.7 upbm affinity estimate (log intensity, higher = more binding, comparable within an allelic series).
With CATTACTA the binding signal was 10.5 upbm affinity estimate (log intensity, higher = more binding, comparable within an allelic series).
With AAGTAATC the binding signal was 9.94 upbm affinity estimate (log intensity, higher = more binding, comparable within an allelic series).
For CCATTTTC, the binding signal was 10 upbm affinity estimate (log intensity, higher = more binding, comparable within an allelic series).
CATAATCG was tested, and the binding signal was 10.3 upbm affinity estimate (log intensity, higher = more binding, comparable within an allelic series).
With CATTTAAA the binding signal was 10.6 upbm affinity estimate (log intensity, higher = more binding, comparable within an allelic series).
AATGCAAT was tested, and the binding signal was 10.2 upbm affinity estimate (log intensity, higher = more binding, comparable within an allelic series).
In the case of AGGAATAA, the binding signal is reported as 9.78 upbm affinity estimate (log intensity, higher = more binding, comparable within an allelic series).
In the case of AACATATG, the binding signal is reported as 9.84 upbm affinity estimate (log intensity, higher = more binding, comparable within an allelic series).
For AAGATCAT, the binding signal was 9.78 upbm affinity estimate (log intensity, higher = more binding, comparable within an allelic series).
In the case of TAAACTAA, the binding signal is reported as 10.1 upbm affinity estimate (log intensity, higher = more binding, comparable within an allelic series).
In the case of ACATTACA, the binding signal is reported as 10.5 upbm affinity estimate (log intensity, higher = more binding, comparable within an allelic series).
In the case of ATTACGTC, the binding signal is reported as 10.2 upbm affinity estimate (log intensity, higher = more binding, comparable within an allelic series).
With ATATTTCC the binding signal was 9.85 upbm affinity estimate (log intensity, higher = more binding, comparable within an allelic series).
In the case of AAATCTTA, the binding signal is reported as 9.77 upbm affinity estimate (log intensity, higher = more binding, comparable within an allelic series).
In the case of CGTTTAAA, the binding signal is reported as 9.99 upbm affinity estimate (log intensity, higher = more binding, comparable within an allelic series).
For AGAAATTA, the binding signal was 10.5 upbm affinity estimate (log intensity, higher = more binding, comparable within an allelic series).
